Here are results for 96 compounds from PubChem BioAssay AID651813 (National Center for Advancing Translational Sciences (NCATS), 2012).

Molecules are shown by their SMILES. Screen size: about 2,100 compounds; about 1,100 (52%) were called active. Not shown: some 27% with an inconclusive outcome. The set was probably picked from earlier hits. This is one part of the list. A number with no mark means an inactive call. The call rests on the fitted dose curve; in most records, active means well fitted inhibition curve with a large enough effect; inconclusive means small, poorly fitted or top-dose-only effect; inactive means no such curve, though single readings can be large or run the other way.
Potency means the concentration at half of the fitted maximal effect.

DNA dC->dU-editing enzyme APOBEC-3G (Homo sapiens), sequence (Q9HC16 whole entry, looked up): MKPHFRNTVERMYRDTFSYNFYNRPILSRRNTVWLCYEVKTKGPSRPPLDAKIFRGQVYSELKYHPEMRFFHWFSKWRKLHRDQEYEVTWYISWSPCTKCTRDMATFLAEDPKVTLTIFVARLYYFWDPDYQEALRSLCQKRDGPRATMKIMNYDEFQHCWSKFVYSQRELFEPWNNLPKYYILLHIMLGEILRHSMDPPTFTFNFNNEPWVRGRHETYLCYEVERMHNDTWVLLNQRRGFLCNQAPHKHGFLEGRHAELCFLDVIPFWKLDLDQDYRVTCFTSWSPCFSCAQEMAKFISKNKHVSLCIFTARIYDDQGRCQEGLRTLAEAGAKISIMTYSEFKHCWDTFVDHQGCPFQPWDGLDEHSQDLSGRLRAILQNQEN

This assay deals with DNA dC->dU-editing enzyme APOBEC-3G (Homo sapiens) (UniProt Q9HC16). Put plainly: qHTS for inhibitors of Vif-A3G interactions: Cherry picks counterscreen.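 Further: hits raise yellow fluorescence by blocking Vif-driven A3G-eYFP degradation; nearly all actives have a fitted effect of over 70% in size.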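 On max response: max response given as percent of control signal.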 The note with it: HeLa A3G-eYFP + Vif (tagged APOBEC3G with the HIV-1 protein that degrades it), eYFP fluorescence, 24 h. In short, it runs like this:
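HeLa cells stably expressing A3G-eYFP and Vif were treated for 24 h at 37 deg C with compounds at several concentrations; yellow fluorescence (Ex 488 nm, Em 500-530 nm) read by Acumen Explorer, MG132 as positive control.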
`Cc1cc(-c2ccccc2)nc(N/N=C/c2ccccc2F)n1`: the max response was -29.5%.

Turning to `Cc1noc(C)c1CSc1nc2ccccc2c(=O)n1-c1ccccc1`, the Potency was 4.98 µM (active).

As for `CC(OC(=O)/C(C#N)=C/c1ccc(N(C)C)cc1)C(=O)N(C)Cc1ccccc1` (stereo unspecified), the Potency was 23.1 µM (active).

On to `CCCOc1cc(N(CC)CC)ccc1/C=C(/C#N)c1nc2ccc(C)cc2[nH]1`, for which the max response is 37.6%.

In the case of `CCCCOc1ccc(-c2cc(C(F)(F)F)c(C#N)c(SCC(=O)O)n2)cc1`, the Potency is 23.1 µM (active).

In the case of `COCCCNC(=S)N/N=C/c1cccc(OC)c1O`, the max response is 7.9%.

On to `CO/N=C\CC(=O)Nc1ccc(Cl)c(Cl)c1`, for which the Potency was 9.94 µM (active).

In the case of `COc1ccc2oc(=O)c(-c3nc4ccccc4o3)cc2c1`, the Potency is 10.3 µM (active).

On to `CC[n+]1ccc(/C=C/c2c[nH]c3ccccc23)cc1`, for which the Potency was 9.2 µM (active).

Take `COc1ccccc1NS(=O)(=O)c1cc([N+](=O)[O-])ccc1N/N=C/c1c[nH]c2ccccc12`: the Potency is 9.2 µM (active).

Consider `Cn1c(=O)c2cc(NC(=O)NCc3ccccc3)ccc2n1C/C=C/c1ccccc1`, for which the Potency is 15.8 µM (active).

As for `O=C1CC(c2cc(Br)ccc2F)c2cc3c(cc2N1)CCC3` (stereo unspecified), the Potency is 1.4 µM (active).

Turning to `CC(C)CN(CC(C)C)S(=O)(=O)c1ccc(C(=O)Nc2sc3c(c2C(N)=O)CCN(C(C)C)C3)cc1`, the Potency was 18.4 µM (active).

With `O=C(COC(=O)c1ccc(NS(=O)(=O)c2cccs2)cc1)NCc1ccco1`, the Potency is 15.8 µM (active).

As to `Cc1ccc(NC(=O)/C=C/c2ccc([N+](=O)[O-])s2)cc1`, the Potency was 5.17 µM (active).

In the case of `CCCC(=O)NC1=C(Cl)C(=O)c2ccccc2C1=O`, the max response is 62.1%.

Take `Cc1ccc(S(=O)(=O)Nc2cc(Cl)c(O)c3ncccc23)cc1`: the max response was 10.1%.

Take `CCCCn1c(NC(=O)c2ccco2)c(S(=O)(=O)c2ccc(C)cc2)c2nc3ccccc3nc21`: the Potency is 20.6 µM (active).

On to `CCN(CC)S(=O)(=O)c1cc([N+](=O)[O-])ccc1N=Nc1c(O)[nH]c2ccccc12`, for which the Potency is 23.1 µM (active).

On to `c1cncc(-c2nc(NCc3cccs3)c3ccccc3n2)c1`, for which the max response is -5.92%.

For the compound `CCN(CC)c1ccc2cc(-c3nnc(-c4cccc(Cl)c4)o3)c(=O)oc2c1`, the Potency was 2.59 µM (active).

On to `COc1ccc(-c2ccc3c(c2)S(=O)(=O)c2cccc(C(=O)NCc4cccc(OC(F)(F)F)c4)c2C3=O)cc1OC`, for which the Potency was 3.26 µM (active).

For the compound `COc1ccc2o/c(=N/NC(=O)c3cccs3)c(C(N)=O)cc2c1`, the Potency is 12.5 µM (active).

Turning to `COc1ccc2c(c1)N(C)/C(=C/c1cccc[n+]1C)S2`, the Potency is 17.7 µM (active).

Turning to `COc1ccccc1N1CCN(C(=O)c2ccc3ncsc3c2)CC1`, the Potency was 17.7 µM (active).

As for `CCc1ccc2nc(N(CCCN(C)C)C(=O)c3ccc(S(=O)(=O)N(C)C4CCCCC4)cc3)sc2c1`, the max response was 5.65%.

`N#CC(=Cc1ccccn1)c1nc(-c2ccc(Cl)cc2)cs1`: the Potency is 6.27 µM (active).

For the compound `O=C(/C=C/c1ccc([N+](=O)[O-])o1)NNC(=O)c1ccc(F)cc1`, the Potency was 7.9 µM (active).

As for `CC(=O)c1c(C)[nH]c(C(=O)Nc2ccc(Cl)cc2F)c1C`, the max response was -22.8%.

Take `COc1ccc(NC(=O)CSc2ccc3c4c(cccc24)C(=O)c2ccccc2-3)cc1`: the Potency is 14.6 µM (active).

With `Cc1ccc(S(=O)(=O)Nc2cc(-c3nn(C)c(=O)c4ccccc34)ccc2N2CCOCC2)cc1`, the Potency was 15.8 µM (active).

Take `CC(=O)Nc1ccc(S(=O)(=O)Nc2nc3ccccc3nc2Nc2ccc3ccccc3c2)cc1`: the max response is -17.6%.

Regarding `O=C(COc1ccccc1)NC(=S)Nc1cccc2c(O)cccc12`, the max response is -0.841%.

With `CCOCCC(=O)Nc1ccc2c(c1)c(=O)n(C)n2C/C=C/c1ccccc1`, the Potency was 11.2 µM (active).

Turning to `CCC(=O)Nc1ccccc1-c1nc2ccccc2n(C(C)C(=O)Nc2ccc(OC)cc2)c1=O` (stereo unspecified), the Potency was 8.2 µM (active).

In the case of `CCN(CC)c1ccc2cc(-c3nc(-c4ccc(Cl)cc4Cl)cs3)c(=O)oc2c1`, the max response is 34.3%.

As to `O=C(N/N=C/c1c[nH]c2ccccc12)C1COc2ccccc2O1` (stereo unspecified), the Potency was 14 µM (active).

Regarding `COc1ccc(S(=O)(=O)N2c3ccccc3OCC2CC(=O)O)cc1` (stereo unspecified), the Potency is 12.5 µM (active).

As to `CCOC(=O)/C(C#N)=C\C=C1C=CN(C)C=C1`, the Potency was 2.31 µM (active).

As for `COc1ccc(OC)c(NC(=O)c2cc(-c3cc(C)cc(C)c3O)n[nH]2)c1`, the max response is -1.73%.

As for `N#Cc1c(-c2ccccc2)c(-c2ccccc2)nn(CC(=O)NNC(=O)Nc2ccccc2)c1=O`, the Potency is 1.98 µM (active).

For the compound `Cc1cc(N(C)C)c(C)cc1/C=C/c1ccnc2ccccc12`, the Potency is 10.3 µM (active).

As to `COc1ccc(CNCC(=O)Nc2ccccc2-n2cccc2)cc1`, the Potency is 9.94 µM (active).

Consider `CCN1C(=O)/C(=C/c2ccc(N3CCCC3)cc2)NC1=S`, for which the max response was 47.9%.

Turning to `CC(=O)Nc1cccc(-c2ccnc3c2CC(C(=O)NCc2cccs2)O3)c1` (stereo unspecified), the Potency was 2.23 µM (active).

As for `CC(C)Cn1c(N)c(C(=O)COC(=O)c2ccc([N+](=O)[O-])o2)c(=O)n(C)c1=O`, the max response is 8.96%.

`Cc1ccc(/C=N/NC(=O)CCCOc2ccc(Cl)cc2Cl)cc1`: the Potency was 7.9 µM (active).

Regarding `O=C(NN=Cc1c(O)ccc2ccccc12)c1ccc2c(c1)OCO2`, the max response was 1.53%.

In the case of `Cc1ccc(S(=O)(=O)Nc2nc3ccccc3nc2Nc2cccc(S(=O)(=O)N3CCCC3)c2)cc1`, the Potency was 23.1 µM (active).

For the compound `Cc1cccc(-c2noc(-c3ccc(NCc4ccco4)c([N+](=O)[O-])c3)n2)c1`, the Potency was 20.6 µM (active).

Regarding `O=[N+]([O-])c1cc(-c2nc(-c3ccccc3)no2)ccc1NCc1ccco1`, the Potency is 10.3 µM (active).

In the case of `COc1ccccc1N=C(C)C1=C(O)CC(c2ccccc2)CC1=O` (stereo unspecified), the Potency was 0.559 µM (active).

Take `C=CCNc1nc2cc(-c3cccc(Cl)c3)sc2c(=O)n1C`: the Potency is 14 µM (active).

Regarding `Cc1ccc(C(=O)O)cc1Nc1nc2ccccc2n2nnnc12`, the max response is -28%.

Consider `CN1C2=CC=CC=CC2=[N+](C)C12C([N+](=O)[O-])=CC(=[N+]([O-])[O-])C=C2[N+](=O)[O-]` (stereo unspecified), for which the max response is -21%.

Regarding `O=C(Cn1ncc(Cl)c(Cl)c1=O)N1CCN(S(=O)(=O)c2ccc3ccccc3c2)CC1`, the Potency is 11.2 µM (active).

In the case of `COc1ccccc1CCC(=O)Nc1ccc2c(c1)c(=O)n(C)n2Cc1ccc(F)cc1`, the Potency was 17.7 µM (active).

Consider `CCCOc1ccc(NC(=O)CC2C(=O)N(c3ccc(OCC)cc3)C(=S)N2C2CC2)cc1` (stereo unspecified), for which the max response is -18.2%.

With `COc1ccc(C)cc1NCc1cc(=O)oc2cc(-c3ccccc3)c(O)cc12`, the max response is -4.57%.

On to `CC(=O)N/N=C/c1cc(C(C)C)cc(/C=N/NC(C)=O)c1O`, for which the Potency is 18.4 µM (active).

As for `N#CC1=C(N)Oc2cc(N)ccc2C1c1cccc(Br)c1` (stereo unspecified), the Potency was 0.627 µM (active).

Turning to `N#Cc1cccn1-c1nccc(-c2cccs2)n1`, the Potency was 8.86 µM (active).

For the compound `CCC(=O)NC(=S)Nc1cccc(Cl)c1N1CCCC1`, the max response was -18%.

On to `CCN(Cc1ccccc1)c1ccc(/C=C/c2nccc3ccccc23)cc1`, for which the Potency is 13 µM (active).

`COC(=O)Nc1ccc(S(=O)(=O)N2CCCc3ccccc32)cc1`: the Potency is 3.53 µM (active).

As to `COc1cc(C2Nc3ccc4ncccc4c3C3=C2C(=O)CCC3)cc(OC)c1O` (stereo unspecified), the Potency was 11.2 µM (active).

For the compound `C=CCN1C(=O)/C(=C2/Sc3ccc(OC)cc3N2CC)SC1=S`, the Potency was 11.6 µM (active).

As for `COc1ccccc1CCC(=O)Nc1ccc2c(c1)c(=O)n(C)n2-c1cccs1`, the Potency was 3.53 µM (active).

As for `COc1ccc2[nH]cc(/C=C/c3cc[n+](C)cc3)c2c1`, the Potency is 9.2 µM (active).

`COc1ccc(NC(=S)Nc2ncccc2C)c(OC)c1`: the max response is -0.005%.

On to `Cc1nc(-c2ccc(Cl)cc2)sc1C(=O)NN`, for which the Potency was 15.8 µM (active).

Regarding `O=C1C=C(Nc2ccc(Cl)cc2Cl)CC(c2ccco2)C1` (stereo unspecified), the Potency is 5.59 µM (active).

Turning to `COc1ccc(OC)c(C2CC(=O)c3c([nH]c(C(=O)OCC4CCCO4)c3C)C2)c1` (stereo unspecified), the Potency was 5.59 µM (active).

Regarding `COc1ccc(C(=O)c2sc3nc(C)cc(-c4cccs4)c3c2N)cc1`, the Potency is 20.6 µM (active).

For the compound `CCCCCCc1cc2cc(-c3nnc(-c4ccccc4)o3)c(=O)oc2cc1O`, the Potency is 1.98 µM (active).

Turning to `COc1cc2c(cc1OC)C(C)N(C(=O)c1cc(C)on1)CC2` (stereo unspecified), the Potency is 0.704 µM (active).

With `CN(C)c1ccc(/C=C/c2ccnc3c(Cl)ccc(Cl)c23)cc1`, the Potency is 3.26 µM (active).

Take `COC(=O)C1=C(Nc2ccc(C)cc2)C=C(C)C(C(=O)OC)C1c1cccc(OC)c1` (stereo unspecified): the Potency is 11.2 µM (active).

Turning to `N#C/C(=C\c1ccc(-c2ccc(F)cc2F)o1)c1nc2ccccc2[nH]1`, the Potency was 8.2 µM (active).

Consider `S=C(NC1CCCCC1)N(CCc1ccccc1)CCc1ccccc1`, for which the max response was -10.7%.

For the compound `CN(C)c1ccccc1-c1cc(NC=O)c2ncc(-c3cccc(C(F)(F)F)c3)n2c1`, the Potency was 12.5 µM (active).

On to `COc1cccc2sc(Nc3nc(-c4cc5ccccc5oc4=O)cs3)nc12`, for which the Potency was 3.96 µM (active).

As for `O=C(N/N=C/c1ccc([N+](=O)[O-])o1)c1cn2ccc3ccccc3c2n1`, the max response was 3.73%.

As for `C/C(CCC(C)C)=N\NC(=S)NCc1ccccc1`, the max response is -18.4%.

In the case of `COc1cc(C(=O)NCC(=O)N2CCN(S(=O)(=O)c3cc(C)ccc3C)CC2)cc(OC)c1OC`, the Potency was 9.94 µM (active).

As for `CC1(C)Cc2c(sc3ncnc(NNC(=S)NCc4ccccc4)c23)CO1`, the Potency was 12.5 µM (active).

Regarding `CC(=O)N1CCc2c(sc(NC(=O)CSc3ccccc3)c2-c2nc3ccccc3s2)C1`, the Potency was 29.1 µM (active).

As to `COc1cc(C2C(C#N)=C(N)Oc3cc(O)ccc32)cc2c1OCO2` (stereo unspecified), the Potency is 11.2 µM (active).

As for `COc1cc(N2CCCC2)c(OC)cc1/C=C(/C#N)c1ccc(Br)cc1`, the Potency was 1.64 µM (active).

In the case of `CN(/N=C/c1ccc(N(C)C)cc1)C1=NS(=O)(=O)c2ccccc21`, the Potency was 5.59 µM (active).

Turning to `N#CC1=C(N)Oc2cc(N)ccc2C1c1cccc(F)c1` (stereo unspecified), the Potency is 4.98 µM (active).

Consider `COc1ccc2ccccc2c1C1NC(=O)c2ccccc2N1` (stereo unspecified), for which the Potency was 4.98 µM (active).

As to `CCN(C)c1ccc(/C=C/c2ccnc3ccccc23)cc1`, the Potency was 18.4 µM (active).

In the case of `CCOc1ccccc1C(=O)Nc1c(C(=O)Nc2ccc(F)cc2)oc2ccccc12`, the Potency was 2.06 µM (active).

As to `CSc1ccc(C2NC(=O)c3ccccc3N2)cc1` (stereo unspecified), the Potency is 11.2 µM (active).

Regarding `O=C1NC(c2ccccc2Br)=N/C1=C\c1ccco1`, the max response was -4.52%.
